Records with an inconclusive call do not appear. Calls of active or inactive are those of the source. The call rests on the fitted dose curve; in most records, active means well fitted activation curve with a large enough effect in the main read-out, with a control signal flat (not every such curve was filed as active); inconclusive means small, poorly fitted or top-dose-only effect, or effect the other way, or a change in a side signal; inactive means flat fitted curve, though single readings scatter.
What follows are molecules tested against 3',5'-cyclic-AMP phosphodiesterase 4B (Homo sapiens) (UniProt Q07343) (assay: qHTS Assay for Inhibitors of PDE-IV (AID 607)). Conditions: HEK293 ACTOne CNG channel cells, membrane potential fluorescence; series mostly up to 22.9 µM.
3',5'-cyclic-AMP phosphodiesterase 4B (Homo sapiens), sequence (Q07343 whole entry, looked up): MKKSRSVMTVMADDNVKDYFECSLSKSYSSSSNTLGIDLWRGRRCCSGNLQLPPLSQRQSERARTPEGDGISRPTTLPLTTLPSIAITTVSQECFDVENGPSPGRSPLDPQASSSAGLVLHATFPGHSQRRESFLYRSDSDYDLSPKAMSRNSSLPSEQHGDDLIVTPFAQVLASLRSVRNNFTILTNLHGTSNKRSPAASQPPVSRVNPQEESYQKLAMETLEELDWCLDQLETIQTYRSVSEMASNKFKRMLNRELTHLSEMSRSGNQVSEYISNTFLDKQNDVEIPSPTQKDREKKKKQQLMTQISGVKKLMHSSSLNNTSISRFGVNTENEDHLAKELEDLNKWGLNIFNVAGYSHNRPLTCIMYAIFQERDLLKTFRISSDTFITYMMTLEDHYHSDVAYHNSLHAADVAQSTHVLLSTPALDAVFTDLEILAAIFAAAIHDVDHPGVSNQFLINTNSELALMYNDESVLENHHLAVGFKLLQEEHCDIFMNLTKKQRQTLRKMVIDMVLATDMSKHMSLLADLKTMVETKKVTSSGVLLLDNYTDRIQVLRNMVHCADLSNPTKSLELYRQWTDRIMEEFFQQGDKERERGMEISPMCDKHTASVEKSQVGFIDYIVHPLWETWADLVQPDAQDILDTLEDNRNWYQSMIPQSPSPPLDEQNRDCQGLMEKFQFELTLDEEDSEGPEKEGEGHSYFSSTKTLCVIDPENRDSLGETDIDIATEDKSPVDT
In short: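 Cell-based read-out of cAMP via a modified cyclic nucleotide-gated channel and membrane potential dye (535/590 nm) in HEK293 cells expressing PDE4 endogenously. Compounds tested up to 22.9 uM final; 100 uM RO 20-1724 reference.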

outcome, inactive:
COC(=O)[C@@]1(Cc2ccc(F)cc2)[C@H]2c3cc(C(=O)N(C)C)n(CC4CC4)c3C[C@H]2CN1C(=O)c1ccccc1
CCC/C=C(\CCC)C(NC(=O)CCc1ccccc1)c1ccc(C(F)(F)F)cc1 (stereo unspecified)
COC(=O)[C@@]1(Cc2ccc(OC)cc2)[C@H]2c3cc(C(=O)N4CCCC4)n(CCCNc4ncc(C(F)(F)F)cc4Cl)c3C[C@H]2CN1C(=O)c1ccccc1
COC(=O)[C@@]1(Cc2ccc(F)cc2)[C@H]2c3cc(C(=O)N(C)C)n(Cc4ccccc4)c3C[C@H]2CN1C(=O)c1ccccc1
COC(=O)[C@@]1(Cc2ccc(OC)cc2)[C@H]2c3cc(C(=O)N(C)C)n(Cc4ccc(C)c(F)c4F)c3C[C@H]2CN1C(=O)c1ccccc1
COC(=O)[C@@]1(Cc2ccc(OC)cc2)[C@H]2c3cc(C(=O)N(C)C)n(Cc4ccccc4)c3C[C@H]2CN1C(=O)c1ccccc1
COC(=O)[C@H]1[C@@H]2C[C@H]3c4[nH]c5ccccc5c4CCN3C[C@@H]2CC[C@@H]1O
CCCC/C=C/C(NC(=O)CCc1ccccc1)c1ccccc1 (stereo unspecified)
COC(=O)[C@@]1(Cc2ccc(OC)cc2)[C@H]2c3cc(C(=O)N4CCCC4)n(CCc4ccccn4)c3C[C@H]2CN1C(=O)c1ccccc1
COC(=O)[C@@]1(Cc2ccc(OC)cc2)[C@H]2c3cc(C(=O)N4CCCC4)n(Cc4ccc(C)o4)c3C[C@H]2CN1C(=O)c1ccccc1
CCCC/C=C/C(NC(=O)OCc1ccccc1Cl)c1ccccc1 (stereo unspecified)

Source: PubChem BioAssay (NCATS)
